Screening results: PubChem BioAssay, Sanford-Burnham Center for Chemical Genomics
CYP2C9 inhib: blockers of cytochrome P450 2C9 activity – biochemical, luminescence, ADME assay, primary screen | P11712 | CYP2C9 Supersomes, luciferin-H conversion | inhibition, % at 5 µM | actives 20% (n = 96,000);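 active = blocking of liver enzyme CYP2C9 beyond about 50% at 5 µM, limit read from the data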
CYP2C19 inh: blockers of cytochrome P450 2C19 activity – biochemical, luminescence, ADME assay, primary screen | AID 778, 2007 | P33261 | actives 21% (n = 96,000) | inhibition, % at 5 µM | CYP2C19 Supersomes, luciferin-H EGE luminescence, 30 min;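 active = CYP2C19 inhibition above a set limit at 5 µM in the primary screen, cut at about 50% in these data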;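 note: plate controls were negative control wells for no effect and 2.5 mM tranylcypromine positive control for full effect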
Target sequence (P33261 whole entry, looked up): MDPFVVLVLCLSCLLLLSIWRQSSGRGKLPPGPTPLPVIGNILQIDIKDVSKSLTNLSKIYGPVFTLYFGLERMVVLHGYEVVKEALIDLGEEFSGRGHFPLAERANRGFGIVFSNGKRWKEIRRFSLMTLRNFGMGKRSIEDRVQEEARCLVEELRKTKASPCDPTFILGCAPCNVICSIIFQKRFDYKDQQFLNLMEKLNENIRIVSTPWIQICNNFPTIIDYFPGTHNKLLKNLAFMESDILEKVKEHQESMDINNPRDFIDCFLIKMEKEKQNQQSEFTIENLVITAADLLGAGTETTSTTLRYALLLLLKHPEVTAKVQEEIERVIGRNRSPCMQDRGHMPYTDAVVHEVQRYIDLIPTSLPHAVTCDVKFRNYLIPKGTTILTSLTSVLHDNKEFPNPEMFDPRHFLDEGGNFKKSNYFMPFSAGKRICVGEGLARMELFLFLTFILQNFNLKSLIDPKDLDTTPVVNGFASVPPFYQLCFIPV
CYP2C19 act: human CYP2C19 activators, primary screen, biochemical, luminescence. Cytochrome P450 2C19 (Homo sapiens), P33261. recombinant CYP2C19, luciferin-H EGE luminescence; hits give high values; 0 = fully inhibited enzyme, 1 = untreated enzyme. activation factor at 5 µM. 96,000 tested, under 10 active. AID 1025, 2008;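 active = activation factor of at least 2 at 5 µM in the primary screen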;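 note: 0 = wells with 2.5 mM tranylcypromine and 1 = vehicle-only wells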
CYP2C9 activ: human CYP2C9 activators, primary screen, biochemical, luminescence. Cytochrome P450 2C9 (Homo sapiens), P11712. recombinant CYP2C9, luciferin-H conversion; hits give high values; factor 1 = untreated enzyme, 0 = blocked. activation factor at 5 µM. actives 1.4% (n = 96,000);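 active = activation factor of 2 or more for CYP2C9 at a 5 µM dose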;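 note: 0 = sulfaphenazole-blocked wells and 1 = vehicle-only wells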
Active calls of the source: *; . = not tested or not shown. Shown are actives, neighbours in structure and some others; about 31% of the full set was active somewhere.

SMILES	CYP2C9 inhib	CYP2C19 inh	CYP2C19 act	CYP2C9 activ
CCOCCCNS(=O)(=O)c1ccccc1	1	60*	0.4	1
Cc1cccc(Nc2nc(N3CCCC3)nc(N3CCCC3)n2)c1	16	5	0.9	0.8
Cn1c(SCC(=O)NC2CCCC2)nnc1-c1ccc(S(=O)(=O)N2CCOCC2)cc1	-5	-4	1	1.1
O=C(NCc1ccc(F)cc1)C(c1ccncc1)N(C(=O)c1csnn1)C1CC1 (stereo not given)	19	54*	0.5	0.8
CCc1nnc(NC(=O)CSc2nnc(CSc3nc(C)cc(C)n3)n2C)s1	-2	4	1	1
COC(=O)c1cc2ccsc2n1Cc1cc(=O)n2ccccc2n1	92*	53*	0.5	0.1
CCOC(=O)C1=C(C)Nc2nc3ccccc3n2C1c1ccncc1 (stereo not given)	54*	54*	0.5	0.5
O=C(Nc1ccc2c(c1)OCO2)C1CCCN1C(=O)NCc1ccccc1 (stereo not given)	72*	97*	0	0.3
Fc1ccc(SCCc2ccncc2)cc1	82*	97*	0	0.2
Cc1ccc(-c2noc(CCC(=O)NCCCN3CCN(c4cccc(Cl)c4)CC3)n2)cc1	74*	38	0.6	0.3
CN1CCN(c2oc(COc3ccc(-c4ccccc4)cc3)nc2C#N)CC1	20	55*	0.4	0.8
Nc1nc(NCc2ccccc2)nc(Nc2cccc(F)c2)c1[N+](=O)[O-]	.	-6	1.1	.
Cc1ccc(S(=O)(=O)NC(C(=O)OCC(=O)NC2CCS(=O)(=O)C2)C(C)C)cc1 (stereo not given)	3	-3	1	1
CCN1CCN(S(=O)(=O)c2cc(OCC(=O)NC3CCCCC3)c(C)cc2Cl)CC1	56*	33	0.7	0.4
COc1cc(-c2nnc3n2N=C(c2ccccc2)CS3)cc(OC)c1OC	68*	73*	0.3	0.3
Cn1cnnc1SC(C(=O)c1ccccc1)c1ccccc1 (stereo not given)	-4	81*	0.2	1
CCN1CCN(C(=O)c2ccccc2N(Cc2ccccc2)S(=O)(=O)c2ccc(C)cc2)CC1	33	72*	0.3	0.7
CCOC(=O)CC(N)c1ccc(OC)cc1 (stereo not given)	-1	6	0.9	1
COc1cc(-c2nn3c(-c4ccccn4)nnc3s2)cc(OC)c1OC	28	33	0.7	0.7
COCCn1c(SCC(=O)Nc2ccc(Cl)c(S(=O)(=O)N(C)C)c2)nc2ccccc21	87*	27	0.7	0.1
N#CC1=C(N)N(c2ccccc2C#N)C2=C(C(=O)CCC2)C1c1ccsc1 (stereo not given)	62*	43	0.6	0.4
Cc1cc(NC(=O)c2ccc3nc(-c4ccccc4)c(-c4ccccc4)nc3c2)no1	1	-2	1	1
OC(c1ccc(OCc2ccccc2)cc1)c1nnc(-c2ccccc2)o1 (stereo not given)	-6	4	1	1.1
COc1ccccc1CNC(=O)C(CC(C)C)NS(=O)(=O)c1ccc2c(c1)oc(=O)n2C (stereo not given)	0	-2	1	1
COc1cc(NS(=O)(=O)c2ccc(NC(=O)COc3ccccc3C)cc2)nc(OC)n1	91*	20	0.8	0.1
SMILES	CYP2C9 inhib	CYP2C19 inh	CYP2C19 act	CYP2C9 activ
O=C(CCCNS(=O)(=O)c1cccc2nsnc12)NC1CCCCC1	-10	-6	1.1	1.1
CCn1cc(CNC(=O)c2cc(Cl)ccc2OC)c(C)n1	-64	47	0.5	1.6
COc1ccc(S(=O)(=O)N2CCCC2C(=O)Nc2nnc(-c3cccnc3)s2)cc1 (stereo not given)	6	99*	0	0.9
CC(=O)C1=C(O)C(=O)N(c2nccs2)C1c1ccccc1 (stereo not given)	18	14	0.9	0.8
CC(C)Nc1nc(SCC(N)=O)nc(N2CCOCC2)n1	10	-4	1	0.9
CCOC(=O)N1CCN(C(c2ccc(F)cc2)c2sc3nc(C)nn3c2O)CC1 (stereo not given)	-4	8	0.9	1
O=C(O)CNS(=O)(=O)c1ccc(Br)s1	-8	-9	1.1	1.1
O=C(NC1CS(=O)(=O)CC1NCc1ccco1)c1ccccc1 (stereo not given)	10	26	0.7	0.9
CN(NS(=O)(=O)c1ccccc1)c1nc2ccccc2nc1C(F)(F)F	90*	99*	0	0.1
O=C(Cn1[nH]c(=O)c2ccccc2c1=O)Nc1ccc(-c2nnc3n2CCCCC3)cc1	19	2	1	0.8
Cn1c(=O)n(CCc2ccccc2)c(=O)c2c1nc1n2CCCN1CCc1ccccc1	93*	92*	0.1	0.1
CC(C)(C)OC(=O)N1CC=C2C(C#N)=C(N)C(C#N)(C#N)C(c3cccs3)C2C1 (stereo not given)	60*	39	0.6	0.4
O=C(Cn1c(=O)oc2ccccc21)N1CCN(c2ccc(N3CCOCC3)nn2)CC1	-10	4	1	1.1
CCC/C(=N\NC(=O)c1csc(C)c1C)c1cccs1	-19	67*	0.3	1.2
